In PubChem BioAssay (NCATS):
Inconclusive results are not listed. Entries that show only a call come without a potency. The source made the active and inactive calls. Calls come from the whole dose curve; as a rule, active = well fitted inhibition curve with a large enough effect; inconclusive = small, poorly fitted or top-dose-only effect; inactive = flat fitted curve, though single readings scatter.

Tests used:
Experiment in all cases: qHTS profiling for inhibitors of Plasmodium falciparum proliferation (AID 504749); note: nearly all actives have a fitted effect of over 60% in size
Details in all cases: P. falciparum in erythrocytes, SYBR Green DNA, 72 h; series mostly up to 28.7 µM
CP201 = test system: CP201
How it was run: (§1)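 Parasite proliferation within erythrocytes, 72 h exposure. Endpoint: SYBR Green I fluorescence after overnight lysis at room temperature. Controls: 0.29 uM artemisinin, DMSO.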

CP215 = test system: CP215
How it was run: as §1

CP250 = test system: CP250
How it was run: as §1

CP256 = test system: CP256
How it was run: as §1

CP260 = test system: CP260
How it was run: as §1

CP297 = test system: CP297
How it was run: as §1

CP315 = test system: CP315
How it was run: as §1

CP325 = test system: CP325
How it was run: as §1

CP329 = test system: CP329
How it was run: as §1

CP335 = test system: CP335
How it was run: as §1

DIV14 = test system: DIV14
How it was run: as §1

DIV17 = test system: DIV17
How it was run: as §1

FAB9 = test system: FAB9
How it was run: as §1

ICS = test system: ICS
How it was run: as §1

JCK = test system: JCK
How it was run: as §1

P93_24 = test system: P93_24
How it was run: as §1

PC15 = test system: PC15
How it was run: as §1

PC49 = test system: PC49
How it was run: as §1

TAB109 = test system: TAB109
How it was run: as §1

PC26 = test system: PC26
How it was run: as §1
Potency is the fitted concentration of half-maximal effect.

Row | SMILES | Potency (CP201) | Potency (CP215) | Potency (CP250) | Potency (CP256) | Potency (CP260) | Potency (CP297) | Potency (CP315) | Potency (CP325) | Potency (CP329) | Potency (CP335) | Potency (DIV14) | Potency (DIV17) | Potency (FAB9) | Potency (ICS) | Potency (JCK) | Potency (P93_24) | Potency (PC15) | Potency (PC49) | Potency (TAB109) | Potency (PC26)
1 | NC(=O)NC(CCC(=O)O)C(=O)O (stereo not given) | inactive | inactive | inactive | inactive | inactive | inactive | inactive | inactive | inactive | inactive | inactive | inactive | inactive | inactive | inactive | inactive | inactive | inactive | inactive | 
2 | CC(CCC(=O)O)C1CCC2C3C(=O)C[C@@H]4CC(=O)CC[C@@]4(C)C3CC(=O)[C@]12C (stereo not given in full) | inactive | inactive | inactive | inactive | inactive | inactive | inactive | inactive | inactive |  |  |  | inactive | inactive | inactive | inactive | inactive | inactive | inactive | inactive
3 | CC(=O)N1CC(O)CC1C(=O)O (stereo not given) | inactive | inactive | inactive | inactive |  | inactive | inactive | inactive | inactive | inactive | inactive | inactive | inactive | inactive | inactive | inactive | inactive | inactive | inactive | inactive
4 | O=C(O)c1ccc(N[C@@H]2OC[C@@H](O)[C@@H](O)[C@@H]2O)cc1 | inactive | inactive | inactive | inactive | inactive | inactive | inactive | inactive | inactive | inactive | inactive | inactive | inactive | inactive | inactive | inactive | inactive | inactive | inactive | inactive
5 | CN(C)CC/C=C1\c2ccccc2COc2ccc(CC(=O)O)cc21 | inactive | inactive | inactive | inactive | inactive | inactive | inactive | inactive | inactive |  | inactive | inactive | inactive | inactive | inactive | inactive | inactive | inactive | inactive | 
6 | NC(=O)OC[C@@H]1[C@H](NC(=O)/C(=N/OCC(=O)O)c2csc(N)n2)C(=O)N1S(=O)(=O)O | inactive | inactive | inactive | inactive | inactive | inactive | inactive | inactive | inactive | inactive | inactive |  | 100 nM (active) | inactive |  | inactive | inactive | inactive | inactive | inactive
7 | CC1(C)CC1C(=O)N/C(=C/CCCCSCC(N)C(=O)O)C(=O)O (stereo not given) | inactive | inactive | inactive | inactive |  | inactive | inactive | inactive | inactive | inactive | inactive | inactive | inactive | inactive | inactive | inactive | inactive | inactive | inactive | inactive
8 | NC(=O)c1ncn(C2OC(CO)C(O)C2O)c1N (stereo not given) | inactive | inactive | inactive | inactive | inactive | inactive | inactive | inactive | inactive |  | inactive | inactive | inactive | inactive | inactive | inactive | inactive | inactive | inactive | inactive
9 | CNC1C(O)C(OC2C(NC(=O)C(O)CN)CC(N)C(OC3OC(CN)C(O)C(O)C3O)C2O)OCC1(C)O (stereo not given) | inactive | inactive | inactive | inactive | inactive | inactive | inactive | inactive | inactive |  | inactive | inactive | inactive |  | inactive | inactive | inactive | inactive | inactive | inactive
10 | COc1cc2c(cc1O)CCN[C@@]21CS[C@H]2c3c(OC(C)=O)c(C)c4c(c3C(COC1=O)N1C2C2c3c(cc(C)c(OC)c3O)CC([C@@H]1O)N2C)OCO4 (stereo not given in full) | 0.0013 µM (active) | 0.0005 µM (active) | 4 nM (active) | 5.6 nM (active) | 0.9 nM (active) | 0.0005 µM (active) | 0.0015 µM (active) | 0.5 nM (active) | 0.0005 µM (active) | 0.4 nM (active) | 0.4 nM (active) |  | 1 nM (active) | 0.9 nM (active) |  | 0.9 nM (active) | 1.1 nM (active) | 1.3 nM (active) | 0.9 nM (active) | 0.0013 µM (active)
11 | CO[C@H]1C[C@@H]2CC[C@@H](C)[C@@](O)(O2)C(=O)C(=O)N2CCCC[C@H]2C(=O)O[C@H]([C@H](C)C[C@@H]2CC[C@@H](O)[C@H](OC)C2)CC(=O)[C@H](C)/C=C(\C)[C@@H](O)[C@@H](OC)C(=O)[C@H](C)C[C@H](C)/C=C/C=C/C=C/1C | 6.01 µM (active) | 1.69 µM (active) | 3550 nM (active) | 4470 nM (active) | 4470 nM (active) | 4.26 µM (active) | 4.26 µM (active) | 5360 nM (active) | 4.26 µM (active) | 1900 nM (active) | 1690 nM (active) | 1.69 µM (active) |  | 501 nM (active) | 10 µM (active) | 2000 nM (active) | 3980 nM (active) | 10000 nM (active) | 2240 nM (active) | 1.51 µM (active)
12 | NC(=O)C1CC2(NC(=O)NC2=O)c2cc(F)ccc2O1 (stereo not given) | inactive | inactive | inactive | inactive | inactive | inactive | inactive | inactive | inactive | inactive |  | inactive | inactive | inactive | inactive | inactive | inactive | inactive | inactive | inactive
13 | CC[C@H](C)[C@H]1O[C@]2(CC[C@@H]1C)C[C@@H]1C[C@@H](C/C=C(\C)[C@H](O[C@@H]3C[C@H](OC)[C@H](O[C@@H]4C[C@H](OC)[C@@H](O)[C@H](C)O4)[C@H](C)O3)[C@@H](C)/C=C/C=C3\CO[C@@H]4[C@H](O)C(C)=C[C@@H](C(=O)O1)[C@]34O)O2 | 1.51 µM (active) | 1.35 µM (active) | 891 nM (active) | 708 nM (active) | 2240 nM (active) | 1.51 µM (active) |  | 1350 nM (active) | 1.35 µM (active) | 1350 nM (active) | 1690 nM (active) | 2.13 µM (active) | 3160 nM (active) | 1260 nM (active) | 15.8 µM (active) | 1260 nM (active) | 2820 nM (active) |  | 1260 nM (active) | 1.2 µM (active)
14 | C[n+]1c2cc(N)ccc2cc2ccc(N)cc21 | 1.69 µM (active) | 1.07 µM (active) | 1120 nM (active) | 1000 nM (active) | 316 nM (active) | 1.35 µM (active) | 2.13 µM (active) | 953 nM (active) | 1.07 µM (active) | 849 nM (active) | 213 nM (active) | 0.269 µM (active) | 199 nM (active) |  | 0.794 µM (active) | 562 nM (active) | 178 nM (active) | 447 nM (active) | 447 nM (active) | 1.35 µM (active)
15 | NCCCCC(N)C(=O)O (stereo not given) | inactive | inactive | inactive | inactive | inactive |  | inactive | inactive | inactive | inactive | inactive | inactive | inactive | inactive | inactive | inactive | inactive | inactive | inactive | 
16 | CCCCC(=O)O[C@]1(C(=O)CO)CCC2C3CCC4=CC(=O)CCC4(C)C3C(O)CC21C (stereo not given in full) | inactive | inactive | inactive | inactive |  | inactive | inactive | inactive | inactive | inactive | inactive | inactive | inactive |  | inactive | inactive | inactive | inactive | inactive | inactive
17 | CO/N=C(/C(=O)N[C@@H]1C(=O)N2C(C(=O)O)=C(CSc3cnns3)CS[C@H]12)c1csc(N)n1 | inactive | inactive | inactive | inactive | inactive | inactive | inactive | inactive | inactive | inactive | inactive | inactive | inactive | inactive | inactive | inactive | inactive | inactive |  | inactive
18 | CCN(CC)CC(=O)Nc1c(C)cc(C)cc1C | inactive | inactive | inactive | inactive | inactive | inactive | inactive | inactive | inactive |  | inactive | inactive | inactive | inactive | inactive | inactive | inactive | inactive | inactive | inactive
19 | CC(=O)OCC(=O)[C@@]1(O)CCC2C3C[C@H](C)C4=CC(=O)C=CC4(C)C3C(O)CC21C (stereo not given in full) | inactive | inactive | inactive | inactive | inactive | inactive | inactive | inactive | inactive | inactive |  | inactive | inactive | inactive | inactive | inactive | inactive | inactive | inactive | inactive
20 | CC1C(=O)C(=O)C=CN1C (stereo not given) | inactive | inactive | inactive | inactive |  | inactive | inactive | inactive | inactive | inactive | inactive | inactive | inactive | inactive | inactive | inactive | inactive | inactive | inactive | inactive
21 | Nc1nc(F)nc2c1ncn2[C@@H]1O[C@H](CO)[C@@H](O)[C@H]1O | inactive | inactive | inactive | inactive | inactive | inactive | inactive | inactive | inactive | inactive | inactive | inactive | inactive | inactive | inactive | inactive | inactive | inactive | inactive | inactive
22 | CO/N=C(/C(=O)N[C@@H]1C(=O)N2C(C(=O)O)=C(CSC(=O)c3ccco3)CSC12)c1csc(N)n1 (stereo not given in full) | inactive | inactive | inactive | inactive | inactive | inactive | inactive | inactive | inactive | inactive | inactive | inactive | inactive | inactive | inactive | inactive | inactive | inactive | inactive | inactive
23 | OCC(CO)NC1C[C@](O)(CO)[C@@H](O)[C@H](O)[C@H]1O (stereo not given in full) | inactive | inactive | inactive | inactive | inactive | inactive | inactive | inactive | inactive | inactive | inactive | inactive | inactive | inactive | inactive | inactive | inactive | inactive | inactive | inactive
24 | CN1[C@@H]2CC[C@@H]1CC(OC(=O)[C@H](CO)c1ccccc1)C2 (stereo not given in full) | inactive | inactive | inactive | inactive | inactive | inactive | inactive | inactive | inactive | inactive | inactive | inactive | inactive | inactive | 15.8 µM (active) | inactive |  |  | inactive | inactive
